Compound activity from PubChem.
CHT block = inhibitors of human choline transporter CHT; High affinity choline transporter 1 (Homo sapiens), Q9GZV3; CHT-expressing cells, membrane potential dye, choline response; hits give low values; B-score at 10 µM; 0.86% of 310,000 active;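 active means B-score over 3 SD under the library average, and starting fluorescence ratio not unusually high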;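 further: choline stimulus applied at its EC90 after an EC20 pre-addition; B-score computed on integrated fluorescence ratio after choline addition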
Target sequence (Q9GZV3 whole entry, looked up): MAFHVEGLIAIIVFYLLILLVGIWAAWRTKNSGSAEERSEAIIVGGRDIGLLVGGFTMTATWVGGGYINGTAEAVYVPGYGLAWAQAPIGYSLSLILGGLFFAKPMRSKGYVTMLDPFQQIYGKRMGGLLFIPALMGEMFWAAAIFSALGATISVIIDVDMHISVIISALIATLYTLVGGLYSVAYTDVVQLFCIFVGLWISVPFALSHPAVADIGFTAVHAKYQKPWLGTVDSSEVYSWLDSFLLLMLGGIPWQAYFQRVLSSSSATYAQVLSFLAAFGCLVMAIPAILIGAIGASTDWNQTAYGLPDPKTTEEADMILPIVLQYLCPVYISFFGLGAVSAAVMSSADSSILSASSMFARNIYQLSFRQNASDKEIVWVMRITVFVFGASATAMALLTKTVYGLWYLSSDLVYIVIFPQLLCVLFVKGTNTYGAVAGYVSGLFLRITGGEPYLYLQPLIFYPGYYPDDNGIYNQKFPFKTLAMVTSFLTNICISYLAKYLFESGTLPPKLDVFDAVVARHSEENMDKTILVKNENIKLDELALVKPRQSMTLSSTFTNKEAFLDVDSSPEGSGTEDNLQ
EP2 antag = human EP2 receptor antagonists, primary screen, TR-FRET cAMP, C6 glioma cells | Prostaglandin E2 receptor EP2 subtype (Homo sapiens), P43116 | C6 glioma cells expressing human EP2; cells stimulated with saturating PGE2 | inhibition, % at 25 µM | 0.52% of 260,000 active | AID 1422, 2008;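 active means percent inhibition above 40 after rounding to a whole number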;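 further: rat C6 glioma host cells with rolipram phosphodiesterase inhibitor present; the protocol text gives 20 µM as final concentration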
CHT allo act = CHT positive allosteric modulators, primary screen, cell-based, membrane potential dye, choline EC20; High affinity choline transporter 1 (Homo sapiens), Q9GZV3; CHT-expressing cells; hits give high values; LV-AA mutant CHT in HEK293 cells; B-score at 10 µM; 0.49% of 310,000 active;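 active means initial fluorescence not abnormally high and integrated response B-score, plate-corrected, over 3 SD above library mean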
EP2 mod = EP2 receptor modulators, cAMP readout, primary screen, cell-based, HTRF cAMP, PGE2 stimulation; Prostaglandin E2 receptor EP2 subtype (Homo sapiens), P43116; induction, % at 25 µM; 0.83% of 260,000 active; EP2-expressing cells, cAMP HTRF FRET, PGE2 co-stimulation;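 active means compounds whose cAMP rise, as percent of the full-agonist control response, exceeds 60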;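 further: rat C6 glioma line stably carrying human EP2 under a CMV promoter; the protocol text gives 20 µM as final concentration; 100% = response of wells given 1 µM PGE2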
CHT block conf = CHT inhibitors, confirmation, cell-based, membrane potential dye, duplicate; shares compounds with CHT block; CHT-expressing cells, choline membrane potential dye; LV-to-AA substituted CHT, HEK293 cells; CHT activity remaining % of control (hits give low values), % at 10 µM; 70% of 2,400 active;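 active means choline transporter activity left, mean of duplicates at 10 µM, below buffer-only control mean minus 3 SD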;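 further: depolarization triggered by choline at its EC90 following an EC20 pre-addition; 0% = hemicholinium-3 full block and 100% = buffer-only control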
HEK293 CHT ctr = membrane potential effects in parental HEK293, counter-screen for CHT inhibitor project, cell-based, membrane potential dye; shares compounds with CHT block; AID 493222, 2011; membrane potential ratio readout (active if shifted either direction beyond buffer ±3SD; no single direction) at 10 µM; choline response; active = decrease or increase beyond buffer ±3SD; 4% of 2,400 active;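 further: parental cells lack the transporter so any hit is non-specific; ratio is peak minus trough fluorescence over baseline after EC90 choline challenge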
The depositor's hits bear a star; i = inactive; x = not tested or not shown. The list is not random: actives were taken first. Their share in the collection is about 2.1%.

SMILES	CHT block	EP2 antag	CHT allo act	EP2 mod	CHT block conf	HEK293 CHT ctr
CCC(C)NC(=O)Cn1nc(-c2cc(C)oc2C)cc(N)c1=O (stereo unspecified)	x	3.4	x	-31.8	x	x
COc1cccc(CN2CCN(C(=O)c3cnc(C(C)(C)C)nc3)C(C)C2)c1 (stereo unspecified)	x	5.1	x	-15.6	x	x
O=C1OCCC1Sc1nc2ccccc2n1-c1ccccc1 (stereo unspecified)	-5.76*	16.5	i	38.1	i	i
CC(C)(C)CC(=O)NCCCN1CCOCC1	i	5.2	i	11.2	x	x
Cc1ccccc1NC(=O)c1cccc(S(=O)(=O)Oc2ccc([N+](=O)[O-])cc2)c1	-5.72*	22.2	i	-3.3	i	i
O=C(CC1Nc2cccc3cccc(c23)NC1=O)Nc1ccc(F)cc1 (stereo unspecified)	-5.07*	8.6	i	-44.7	i	i
COc1ccc(NC(C)(C)c2nnnn2-c2c(C)cccc2C)cc1	-5.39*	7.4	i	-11.8	58.8%*	i
C#CCNC(=O)C1CCN(c2nc3ccccc3n2CC=C)CC1	x	x	x	-12.9	x	x
CC1(C)CC2CC(C)(CN2c2ncnc3ccccc23)C1 (stereo unspecified)	-5.12*	1.5	i	6.5	47.7%*	i
COc1cccc(N2C(N)=NC(N)=NC2(C)C)c1	i	7.8	i	13.5	x	x
CCOc1ccc(NC(=O)CN(C)C(=O)c2cc(-c3ccncc3)nc3ccccc23)cc1OCC	i	x	i	x	x	x
Cn1c(N)c(C(=O)COC(=O)COc2ccc(C#N)cc2)c(=O)n(C)c1=O	i	14.6	i	-15.6	x	x
Cc1ccc(NC(=O)COc2ccc(S(=O)(=O)N3CCCC3)cc2)cc1	x	13.8	x	-10.2	x	x
CCCCc1cc(-c2n[nH]c(=S)o2)c2ccccc2n1	-8.36*	x	i	x	66.9%*	i
CCN1CCN(C(c2cc3cc4c(cc3[nH]c2=O)OCCO4)c2nnnn2C2CCCCC2)CC1 (stereo unspecified)	x	13.2	x	17.7	x	x
COCCNC(=S)N(Cc1ccco1)Cc1cc2cc(C)c(C)cc2[nH]c1=O	x	20.4	x	-19.9	x	x
CCOc1ccccc1NC(=O)CSc1nc2ccccc2nc1N1CCCC1	-5.53*	x	i	x	i	i
O=C(c1ccco1)N1CCN(C(=O)c2cc3sccc3n2Cc2ccccc2)CC1	-5.88*	7.8	i	6.6	i	i
O=[N+]([O-])c1ccc(CSc2nnc3ccccn23)cc1	-13.3*	8.8	i	24.9	8.8%*	i
Cn1c(=O)[nH]c(=O)c2c1nc(SCCO)n2CCCc1ccccc1	i	x	i	x	x	x
CC[n+]1c(/C=C2\Sc3ccc4ccsc4c3N2C)ccc2cc(C)ccc21	x	32.1	x	-60.9	x	x
C=CCNC(=O)/C(=C\c1ccc([N+](=O)[O-])cc1)NC(C)=O	-7.59*	12.9	i	19.5	i	i
Cc1cc(=O)[nH]c(SCC(=O)Nc2ccc(F)cc2)c1C#N	-10.2*	7.3	i	56.6	62.2%*	i
COc1cccc(OCc2cc(C3C(C#N)=C(N)Oc4cc(C)oc(=O)c43)ccc2OC)c1 (stereo unspecified)	x	8.7	x	6.3	x	x
O=C(COc1ccc(Cl)cc1Cl)Nc1nc2c(s1)CCCC2	x	14.4	x	-26.1	x	x
SMILES	CHT block	EP2 antag	CHT allo act	EP2 mod	CHT block conf	HEK293 CHT ctr
CC(=O)c1cc2c(cc1NC(=O)CCNC(=O)c1ccccc1Cl)OCO2	-5.6*	14.7	i	-40.5	49.8%*	i
O=C(CCC1CCCC1)NCCCNC(=O)CCC1CCCC1	-6.47*	x	i	x	37.9%*	i
O=C(CSc1nnc(Cc2ccsc2)o1)c1ccccc1	-5.2*	-0.7	i	-32.3	69.7%*	i
O=C(O)COCC(=O)NNC(=O)c1ccncc1	x	9.8	x	14.2	x	x
COc1ccc(NC(=O)CN2CCC3(CC2)CC(=O)c2cc(C)ccc2O3)cc1	x	14.2	x	-10.8	x	x
COc1cccc(-c2cc(C(=O)NN3CCOCC3)c3ccccc3n2)c1	-10.2*	3.9	i	-14.8	i	i
CN1CCN(c2ccc(Cl)cc2NC(=O)c2ccc(=O)n(C)n2)CC1	-5.55*	6.0	i	-22.8	56.0%*	5.27*
CC1=C/C(=N\OS(=O)(=O)c2ccccc2)C(C)=CC1=O	-5.95*	132.8*	i	-24.0	49.8%*	i
CC(NC(=O)CCN1C(=O)c2ccccc2C1=O)c1ccc2c(c1)CCCC2 (stereo unspecified)	-5.44*	4.7	i	12.2	i	i
CCCn1c(=O)c(C(=O)Nc2ccccc2F)c(O)c2ccccc21	x	17.4	x	8.8	x	x
CCSc1nnc(-c2ccc(C)cc2)c2ccccc12	i	14.5	i	11.4	x	x
Cc1sc(C2C(C#N)=C(N)OC3=C2C(=O)CCC3)cc1COc1ccc(F)cc1 (stereo unspecified)	x	6.3	x	-49.4	x	x
O=c1c(C=NCCN2CCNCC2)c(-c2ccccc2)[nH]n1-c1ccc([N+](=O)[O-])cc1	i	9.6	i	-62.3	x	x
Cc1cc2c(=O)n(CC(=O)NCCCc3ccc(F)cc3)cnc2s1	x	4.0	x	-48.8	x	x
CCOC(=O)N1CCN(c2c(N3CCN(c4ccc(F)cc4)CC3)c(=O)c2=O)CC1	i	4.4	i	31.3	x	x
C[N+]1=C(/C=C/Nc2ccccc2Cl)C(C)(C)c2ccccc21	i	7.9	i	-24.3	x	x
COc1ccc(C2(C(=O)Nc3ccc(S(=O)(=O)Nc4nc(C)cc(C)n4)cc3)CCCC2)cc1OC	-7.7*	4.4	i	11.9	28.6%*	i
CCC1CCCCN1C(=O)CCCN1C(=O)/C(=C/c2cccs2)SC1=S (stereo unspecified)	x	8.3	x	10.4	x	x
O=C(NCc1ccco1)/C(=C/c1ccc([N+](=O)[O-])cc1)NC(=O)c1ccco1	i	x	i	x	x	x
COc1ccc(NC(=O)c2cc(-c3ccccc3OC)on2)cc1	i	8.1	i	-4.1	x	x
c1coc(Cn2c(-c3ccco3)nc3ccccc32)c1	-8.04*	7.3	i	8.6	i	-10.7*
O=C(CSc1nn(-c2ccc(F)cc2)c(=S)s1)NCC1CCCO1 (stereo unspecified)	-5.36*	9.9	i	13.4	i	i
NC(=O)c1c(NC(=O)CN2C(=O)NC(Cc3ccccc3)C2=O)sc2c1CCC2 (stereo unspecified)	-6.3*	9.4	i	-20.1	61.6%*	i
